A short description of assay [1]: antimalarial activity against Dd2 strain (AID 2302;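 active = growth inhibition above 50% at the single 2 µM test dose, taken to imply half-maximal potency below 2 µM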;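 note: 0% = DMSO untreated growth and 100% = chloroquine plus artemisinin killed control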). Conditions: P. falciparum Dd2 in RBCs, LDH growth readout, 72 h; at 2 µM; active compounds read high.
A short description of assay [2]: human hepatoma cell viability loss – ATP luminescence, cytotoxicity control for P. falciparum antimalarial project, primary screen (AID 2303;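 active = inhibition above 50%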;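 note: 0% = DMSO wells and 100% = digitonin-killed cells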). Conditions: HepG2 viability, 24-48 h, at 10 µM, active compounds read high.
The target in assay [3] is L-lactate dehydrogenase (Plasmodium falciparum (isolate CDC / Honduras)) (UniProt Q27743). Briefly: PfLDH activity inhibition – cell lysate, 3D7 strain, counter-screen for P. falciparum growth inhibition project (AID 2304).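 Note: 0% = vehicle and 100% = reference inhibitor.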 Conditions: P. falciparum 3D7 crude extract, LDH APAD/NBT absorbance; at 2 µM; active compounds read high.
Chain of L-lactate dehydrogenase (Plasmodium falciparum (isolate CDC / Honduras)) (Q27743 whole entry, looked up): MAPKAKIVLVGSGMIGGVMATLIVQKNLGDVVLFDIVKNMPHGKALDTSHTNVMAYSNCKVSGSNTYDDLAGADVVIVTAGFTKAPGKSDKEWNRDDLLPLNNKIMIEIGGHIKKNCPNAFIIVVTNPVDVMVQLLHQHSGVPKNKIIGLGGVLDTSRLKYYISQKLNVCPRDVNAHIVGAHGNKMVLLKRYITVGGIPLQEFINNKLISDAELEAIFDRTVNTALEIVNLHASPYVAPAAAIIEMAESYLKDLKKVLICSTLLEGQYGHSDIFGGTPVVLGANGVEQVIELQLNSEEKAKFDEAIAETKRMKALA
Assay [4] can be described thus: inhibition of 3D7 malaria parasite growth – strain 3D7 (AID 2306).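 Note: 0% = DMSO wells and 100% = chloroquine plus artemisinin control wells.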 Conditions: P. falciparum 3D7 erythrocytic growth, LDH absorbance, 72 h; at 2 µM; active compounds read high.
Assay [5] has as its target Calcium-dependent protein kinase 1 (Plasmodium falciparum (isolate 3D7)) (UniProt P62344). The experiment in a line: PfCDPK1 kinase inhibitors, biochemical, TCAMS library (AID 1159585; cut-off not given, nearly all actives have IC50 up to about 0.98 µM;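 note: inhibitors leave more ATP so luminescence rises with inhibition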). Conditions: recombinant PfCDPK1, Kinase-Glo ATP depletion luminescence.
In assay [6] the target is Plasmodium falciparum protein kinase 6 (PK6, PF3D7_1337100) (UniProt Q8IDW1). Briefly: PfPK6 kinase inhibitors, biochemical, TCAMS library (AID 1159586). Conditions: recombinant PfPK6, Kinase-Glo ATP depletion luminescence.
Chain of Plasmodium falciparum protein kinase 6 (PK6, PF3D7_1337100) (Q8IDW1 1-305): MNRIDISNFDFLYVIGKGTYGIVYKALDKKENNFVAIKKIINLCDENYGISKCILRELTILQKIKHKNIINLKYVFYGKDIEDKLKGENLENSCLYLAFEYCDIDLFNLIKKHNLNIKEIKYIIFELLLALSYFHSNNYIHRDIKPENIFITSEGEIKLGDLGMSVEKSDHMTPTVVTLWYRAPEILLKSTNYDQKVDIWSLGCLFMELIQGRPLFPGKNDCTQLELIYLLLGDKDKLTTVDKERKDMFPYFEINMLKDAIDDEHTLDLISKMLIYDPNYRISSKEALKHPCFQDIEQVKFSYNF
The target of assay [7] is Protein kinase 7 (PK7), Plasmodium falciparum 3D7 (PF3D7_0213400) (UniProt Q7YTF7). Briefly: inhibition of Plasmodium PK7 catalytic activity – biochemical, TCAMS antimalarial set, Kinase-Glo luminescence (AID 1159587). Conditions: recombinant PfPK7, Kinase-Glo ATP depletion luminescence.
Chain of Protein kinase 7 (PK7), Plasmodium falciparum 3D7 (PF3D7_0213400) (Q7YTF7 1-343): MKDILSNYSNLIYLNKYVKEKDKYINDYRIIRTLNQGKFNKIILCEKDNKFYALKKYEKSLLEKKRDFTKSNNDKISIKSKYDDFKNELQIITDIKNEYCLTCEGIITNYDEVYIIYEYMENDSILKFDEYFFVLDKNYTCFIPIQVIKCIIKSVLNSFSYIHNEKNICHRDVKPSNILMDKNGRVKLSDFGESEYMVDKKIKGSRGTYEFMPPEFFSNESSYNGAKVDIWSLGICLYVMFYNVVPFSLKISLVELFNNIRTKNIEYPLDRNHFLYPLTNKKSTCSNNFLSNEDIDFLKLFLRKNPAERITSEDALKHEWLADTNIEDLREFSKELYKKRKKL
In assay [8] the target is Calcium-dependent protein kinase 4 (Plasmodium falciparum (isolate 3D7)) (UniProt Q8IBS5). Briefly: PfCDPK4 kinase inhibitors, biochemical, TCAMS library (AID 1159588; cut-off not given, nearly all actives have IC50 up to about 0.91 µM). Conditions: recombinant PfCDPK4, Kinase-Glo ATP depletion luminescence.
Chain of Calcium-dependent protein kinase 4 (Plasmodium falciparum (isolate 3D7)) (Q8IBS5 whole entry, looked up): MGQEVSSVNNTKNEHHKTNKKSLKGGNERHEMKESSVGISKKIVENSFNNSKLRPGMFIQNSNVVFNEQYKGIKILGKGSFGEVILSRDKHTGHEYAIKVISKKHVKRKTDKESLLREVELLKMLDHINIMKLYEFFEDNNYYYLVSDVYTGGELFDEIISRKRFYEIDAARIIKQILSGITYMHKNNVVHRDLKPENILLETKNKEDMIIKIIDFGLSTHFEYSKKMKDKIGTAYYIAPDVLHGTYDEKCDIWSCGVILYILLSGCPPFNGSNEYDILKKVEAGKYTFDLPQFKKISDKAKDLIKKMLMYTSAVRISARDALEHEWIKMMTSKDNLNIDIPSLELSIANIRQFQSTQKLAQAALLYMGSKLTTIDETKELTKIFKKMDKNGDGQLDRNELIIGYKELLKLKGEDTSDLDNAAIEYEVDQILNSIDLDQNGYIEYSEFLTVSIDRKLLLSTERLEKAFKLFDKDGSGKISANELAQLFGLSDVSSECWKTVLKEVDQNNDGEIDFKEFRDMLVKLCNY

The values below come from PubChem BioAssay.

Values without a mark were called inactive. For some of these results: Measured potencies and affinities stand elsewhere. Calls of active or inactive are those of the source. Unless noted, the rule behind the calls is not given here.

Chain of Calcium-dependent protein kinase 1 (Plasmodium falciparum (isolate 3D7)) (P62344 whole entry, looked up): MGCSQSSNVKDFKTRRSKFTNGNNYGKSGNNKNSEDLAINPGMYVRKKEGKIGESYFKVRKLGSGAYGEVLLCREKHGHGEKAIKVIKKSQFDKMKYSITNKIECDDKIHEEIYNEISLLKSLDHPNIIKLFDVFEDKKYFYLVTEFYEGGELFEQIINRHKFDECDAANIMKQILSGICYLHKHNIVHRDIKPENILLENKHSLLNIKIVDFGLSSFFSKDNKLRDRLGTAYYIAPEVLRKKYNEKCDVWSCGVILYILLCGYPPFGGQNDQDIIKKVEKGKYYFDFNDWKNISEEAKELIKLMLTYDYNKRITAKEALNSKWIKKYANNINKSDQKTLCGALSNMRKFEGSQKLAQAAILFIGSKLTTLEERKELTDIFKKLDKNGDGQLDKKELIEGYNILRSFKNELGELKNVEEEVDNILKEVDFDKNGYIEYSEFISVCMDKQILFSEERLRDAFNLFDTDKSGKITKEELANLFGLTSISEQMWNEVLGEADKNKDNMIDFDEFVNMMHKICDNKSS

Regarding `CCCCCCN1CCC(CNCc2cccc([N+](=O)[O-])c2)CC1`, the growth inhibition is 15% in assay [1] and 95% (active) in assay [4]. The inhibition was 16% in assay [2] and -1% in assay [3]. In addition, the result in assay [5], in assay [6], in assay [7] and in assay [8] was inactive.

`Cc1cccc2[nH]c(-c3cccc(-c4cccc(C(=O)NCc5nccn5C)c4)c3)nc12`: the growth inhibition is 50% (active) in assay [1] and 99% (active) in assay [4]. Besides, the inhibition in assay [2] is 22%; in assay [3], 8%. Further, the outcome in assay [5], in assay [6], in assay [7] and in assay [8] was inactive.

Turning to `Cc1ccccc1C1CCN(C2CCC(NC(=O)/C=C/c3cc(C(F)(F)F)ccc3F)CC2)CC1` (stereo not given), the growth inhibition in assay [1] was 45%; in assay [4] it was 100% (active). Further, the inhibition in assay [2] is 56% (active); in assay [3], -2%. Besides, the result in assay [5], in assay [6], in assay [7] and in assay [8] was inactive.

On to `Cc1ccc(C)c(CN2CCC(CNC(=O)c3cc4ccc5cccnc5c4[nH]3)CC2)c1`, for which the values for the growth inhibition in assay [1] and in assay [4] were 10% and 95% (active), respectively. Besides, the inhibition in assay [2] is 25%; in assay [3], -3%. For the same molecule, the result in assay [5], in assay [6], in assay [7] and in assay [8] was inactive.

On to `O=C(Nc1ccc(Cl)cc1Cl)N[C@H]1CCN(CCCCCNC(=O)[C@@H]2C[C@H]2c2ccc(Cl)c(Cl)c2)C1`, for which the growth inhibition was 0% in assay [1] and 94% (active) in assay [4]. Besides, the inhibition is 37% in assay [2] and 2% in assay [3]. In addition, the result in assay [5], in assay [6], in assay [7] and in assay [8] was inactive.

For `COC(=O)c1cccc(CNCc2ccc(-c3ccc(-c4nc5ccc(C(F)(F)F)cc5[nH]4)cc3)cc2)c1`, the growth inhibition in assay [1] is 98% (active); in assay [4], 101% (active). The values for the inhibition in assay [2] and in assay [3] were 22% and 0%, respectively. In addition, the result in assay [5], in assay [6], in assay [7] and in assay [8] was inactive.

On to `c1cc(C2=N[C@H]3CCCC[C@@H]3N2)ccc1OCCCOc1ccc(C2=N[C@@H]3CCCC[C@H]3N2)cc1`, for which the results for the growth inhibition in assay [1] and in assay [4] were 64% (active) and 99% (active), respectively. Besides, the figures for the inhibition in assay [2] and in assay [3] were -7% and -3%, respectively. Further, the outcome in assay [5], in assay [6], in assay [7] and in assay [8] was inactive.

As for `C=CCc1cc(OC)ccc1OCCCOc1c(C)nc(N)nc1N`, the growth inhibition in assay [1] was 97% (active); in assay [4], 92% (active). The inhibition in assay [2] was 67% (active); in assay [3] it was -2%. In addition, the result in assay [5], in assay [6], in assay [7] and in assay [8] was inactive.

For `COc1cccc(Nc2c(C(N)=O)cnc3ccc(-c4ccc(S(C)=O)cc4)cc23)c1` (stereo not given), the growth inhibition in assay [1] was 100% (active); in assay [4], 96% (active). The inhibition in assay [2] is -3%; in assay [3], 9%. Further, the result in assay [5], in assay [6], in assay [7] and in assay [8] was inactive.

Regarding `Nc1ccc(Oc2ccc(Cc3cnc(N)nc3N)cc2)cc1`, the growth inhibition was 5% in assay [1] and 86% (active) in assay [4]. In addition, the inhibition was 10% in assay [2] and -3% in assay [3]. Further, the outcome in assay [5], in assay [6], in assay [7] and in assay [8] was inactive.

Consider `CCN(CC)c1ccc(C=CC(=O)NCCN2CCC(N(C)C3CCCCC3C)CC2)cc1` (stereo not given), for which the growth inhibition was 18% in assay [1] and 88% (active) in assay [4]. For the same molecule, the inhibition in assay [2] is 29%; in assay [3], -3%. Also, the outcome in assay [5], in assay [6], in assay [7] and in assay [8] was inactive.

As for `Cc1ccc(C(C)C)c(Oc2cnc(NC(CO)c3ccccc3)nc2N)c1` (stereo not given), the growth inhibition in assay [1] is 0%; in assay [4], 95% (active). Further, the inhibition is 27% in assay [2] and 4% in assay [3]. Besides, the outcome in assay [5], in assay [6], in assay [7] and in assay [8] was inactive.

`Cn1c(NC(=O)C2CCC(CNC(=O)c3ccc(O)c(-c4ccc(Cl)c(Cl)c4)c3)CC2)nc2ccccc21` (stereo not given): the figures for the growth inhibition in assay [1] and in assay [4] were 100% (active) and 99% (active), respectively. For the same molecule, the inhibition in assay [2] was 40%; in assay [3] it was 1%. In addition, the result in assay [5], in assay [6], in assay [7] and in assay [8] was inactive.

Consider `COc1ccc(CNCc2ccccc2)cc1-c1ccc(OC)c(S(=O)(=O)NCCN2CCCC2)c1`, for which the growth inhibition was 55% (active) in assay [1] and 100% (active) in assay [4]. Moreover, the figures for the inhibition in assay [2] and in assay [3] were 14% and -5%, respectively. In addition, the result in assay [5], in assay [6], in assay [7] and in assay [8] was inactive.

`OC(CNc1ccnc(Nc2ccc(Cl)cc2)n1)c1ccccc1C(F)(F)F` (stereo not given): the growth inhibition was 28% in assay [1] and 98% (active) in assay [4]. Moreover, the results for the inhibition in assay [2] and in assay [3] were 22% and 0%, respectively. Besides, the result in assay [5], in assay [6], in assay [7] and in assay [8] was inactive.

As for `CC(C)NCC(=O)Nc1cccc(C(=O)Nc2cccc(C(F)(F)F)c2)c1`, the growth inhibition is 89% (active) in assay [1] and 97% (active) in assay [4]. Also, the inhibition in assay [2] was 6%; in assay [3] it was 4%. In addition, the outcome in assay [5], in assay [6], in assay [7] and in assay [8] was inactive.

`c1cc(CNC2CCCC2)cc(-c2ccc(CNc3ccc4ncccc4c3)cc2)c1`: the growth inhibition was 24% in assay [1] and 98% (active) in assay [4]. Besides, the inhibition in assay [2] was 32%; in assay [3], -9%. Also, the result in assay [5], in assay [6], in assay [7] and in assay [8] was inactive.

`C=CCOC(=O)N1CCC(CNCc2cccc(-c3ccc(-c4nc5ccc(C(F)(F)F)cc5[nH]4)cc3)c2)C1` (stereo not given): the growth inhibition was 96% (active) in assay [1] and 102% (active) in assay [4]. Besides, the figures for the inhibition in assay [2] and in assay [3] were 28% and -3%, respectively. For the same molecule, the result in assay [5], in assay [6], in assay [7] and in assay [8] was inactive.

For the molecule `CC(C(=O)N1CCCC1)N1CCN(S(=O)(=O)c2ccc(C(C)(C)C)cc2)CC1` (stereo not given), the growth inhibition was 86% (active) in assay [1] and 98% (active) in assay [4]. Also, the results for the inhibition in assay [2] and in assay [3] were 4% and 0%, respectively. Further, the result in assay [5], in assay [6], in assay [7] and in assay [8] was inactive.

For the molecule `CCOc1c(Cl)cc(Cl)cc1CNCCCNc1nc2ccccc2[nH]1`, the results for the growth inhibition in assay [1] and in assay [4] were 1% and 94% (active), respectively. The inhibition is 18% in assay [2] and -7% in assay [3]. Besides, the outcome in assay [5], in assay [6], in assay [7] and in assay [8] was inactive.
